Assay results reported in PubChem BioAssay (Tox21).
Records with an inconclusive call do not appear. Where a structure was tested more than once in an assay, its records may differ in their call. Calls of active or inactive are those of the source. Unless noted, calls follow the shape of the full dose curve.

How the values were obtained:
[1] = biological target: Gonadotropin-releasing hormone receptor (Homo sapiens) (UniProt P30968); test: Human gonadotropin-releasing hormone receptor (GnRHR) small molecule agonists, calcium flux assay in GnRHR-HEK293 cells (AID 1920063); also: nearly all actives have a fitted effect of over 35% in size
How it was run: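 Calcium flux, agonist mode, human GnRHR stably integrated in HEK293; dye 1 h at 37 C before compound; Ex/Em=480/540 kinetic read, 3 min; 15 concentrations, triplicate.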

[2] = biological target: KiSS-1 receptor (Homo sapiens) (UniProt Q969F8); test: Human kisspeptin (KISS1R) small molecule agonists, calcium flux assay in KISS1R-HEK293 cells (AID 1920064; active = well fitted activation curve with a large enough effect in the repeat runs)
How it was run: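 Triplicate 15-concentration series were applied to dye-loaded human KISS1R HEK293 cells, and agonist-evoked calcium fluorescence was captured for 3 min.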

[3] = p53 small molecule agonists, cell-based qHTS assay with human liver microsomes (AID 1963577);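 also: p53 response element beta-lactamase reporter cells with liver microsomes plus NADPH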
How it was run: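 16 h, 37 C exposure of p53RE-bla cells to compounds with human liver microsomes and NADPH (0.5 mg/mL final each); detection via LiveBLAzer mixture, 2 h dark at room temperature.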

[4] = p53 small molecule agonists, cell-based qHTS assay with rat liver microsomes (AID 1963578)
How it was run: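 With rat liver microsomes and NADPH present (0.5 mg/mL final each), p53RE-bla cells are treated with compound for 16 h at 37 C. LiveBLAzer detection mixture is then applied for 2 h at room temperature in the dark.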

[5] = p53 small molecule agonists, cell-based qHTS assay with rat liver microsomes: qHTS cell viability counter screen (AID 1963580); also: nearly all actives have a fitted effect of over 45% in size
How it was run: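 Rat liver microsome (0.5 mg/mL final) and NADPH (0.5 mg/mL final) co-incubation with compounds for 16 h at 37 C on HCT-116 p53RE-bla cells; cytotoxicity taken from intracellular ATP luminescence.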

[6] = p53 small molecule agonists, cell-based qHTS assay: qHTS cell viability counter screen (AID 1963581); also: nearly all actives have a fitted effect of over 45% in size
How it was run: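 Multiplexed with the reporter read, a CellTiter-Glo step (30 min, room temperature) gauges ATP-based viability of HCT-116 p53RE-bla cells after 16 h compound incubation at 37 C.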

[7] = p53 small molecule agonists, cell-based qHTS assay (AID 1963582; active = well fitted activation curve with a large enough effect in the signal ratio in the repeat runs, not every such curve was filed as active; the % refers to the signal ratio)
How it was run: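 Beta-lactamase reporter cells (p53RE-bla) treated with compounds for 16 h at 37 C; FRET substrate, 2 h, room temperature; fluorescence intensity.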

[8] = biological target: 5-hydroxytryptamine receptor 2A (Homo sapiens) (UniProt P28223); test: 5-hydroxytryptamine receptor 2A (HTR2A) small molecule antagonists, cell-based qHTS assay (AID 1963586); also: nearly all actives have a fitted effect of over 45% in size; also: potency is read from the fitted curve at half-maximal effect
How it was run: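 CHO cells stably expressing human HTR2A were plated for 18 h at 37 C, then loaded with calcium dye for 1 h. Compounds were preincubated 5 min at room temperature before DOI (4 nM solution) was added. Kinetic fluorescence was read for 3 min.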

[9] = biological target: 5-hydroxytryptamine receptor 2A (Homo sapiens) (UniProt P28223); test: 5-hydroxytryptamine receptor 2A (HTR2A) small molecule agonists, cell-based qHTS assay (AID 1963587); also: nearly all actives have a fitted effect of over 30% in size
How it was run: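 Kinetic calcium-flux fluorescence (2 min, 1 sec intervals) after compound addition in agonist mode. HTR2A-CHO cells were cultured 18 h, then dye-loaded 1 h at 37 C.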

[10] = biological target: Muscarinic acetylcholine receptor M1 (Homo sapiens) (UniProt P11229); test: Cholinergic receptor muscarinic 1 (CHRM1) small molecule agonists, cell-based qHTS assay (AID 1963589); also: nearly all actives have a fitted effect of over 35% in size
How it was run: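 qHTS, 15-point titration, 3 independent runs: compounds pin-transferred onto dye-loaded CHRM1-CHO cells (human M1), calcium fluorescence followed every second to detect agonism.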

[11] = cAMP Responsive Elements (CRE) small molecule agonists, cell-based qHTS assay (AID 1963590)
How it was run: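 Quantitative HTS for CRE agonists: HEK 293T CRE-bla cells, overnight plating, 3 h compound incubation at 37 C/5% CO2, then 2 h room-temperature LiveBLAzer B/G FRET substrate loading.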

[12] = cAMP Responsive Elements (CRE) small molecule antagonists, cell-based qHTS assay (AID 1963591; active = well fitted inhibition curve with a large enough effect in the signal ratio in the repeat runs, not every such curve was filed as active; the % refers to the signal ratio)
How it was run: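 Fluorescence intensity from cleaved LiveBLAzer B/G substrate (2 h, room temperature) quantified CRE-bla activity in HEK 293T cells exposed 3 h to compound with 0.25 uM final NKH477.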

[13] = biological target: Beta-2 adrenergic receptor (Homo sapiens) (UniProt P07550); test: Adrenergic beta2 receptor (ADRB2) small molecule antagonists, cell-based qHTS assay (AID 1963592); also: nearly all actives have a fitted effect of over 50% in size; also: potency is read from the fitted curve at half-maximal effect
How it was run: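 Assay format: CHO-ADRB2 cells, 18-20hr seeding at 37C/5% CO2, then compound plus 1nM isoproterenol agonist mix for 0.5hr RT. Homogeneous time-resolved fluorescence cAMP detection after 1hr, expressed as 665/615 nm ratio.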

[14] = biological target: D(2) dopamine receptor (Homo sapiens) (UniProt P14416); test: Dopamine D2 receptor (DRD2) small molecule agonists, cell-based qHTS assay (AID 1963594); also: nearly all actives have a fitted effect of over 35% in size; also: potency is read from the fitted curve at half-maximal effect
How it was run: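 cAMP accumulation in DRD2-HEK293 cells measured by HTRF after 1 h detection; compounds added 10 min before NKH477 (200nM […]) forskolin-analogue stimulation, 30 min at room temperature, with Ro20-1724 present at 0.1 mM final.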

[15] = biological target: D(2) dopamine receptor (Homo sapiens) (UniProt P14416); test: Dopamine D2 receptor (DRD2) small molecule antagonists, cell-based qHTS assay (AID 1963595; active = well fitted inhibition curve with a large enough effect in the signal ratio in the repeat runs, with a control signal flat; the % refers to the signal ratio; also: potency is read from the fitted curve at half-maximal effect)
How it was run: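 HEK293 cells stably expressing DRD2, preincubated with 0.1 mM Ro20-1724 and compounds 10 min, were stimulated with 200 nM NKH477 plus 12 nM quinpirole for 30 min at room temperature; cAMP measured by HTRF (665/620 nm).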

[16] = biological target: Muscarinic acetylcholine receptor M1 (Homo sapiens) (UniProt P11229); test: Cholinergic receptor muscarinic 1 (CHRM1) small molecule antagonists, cell-based qHTS assay (AID 1963588); also: nearly all actives have a fitted effect of over 40% in size; also: potency is read from the fitted curve at half-maximal effect
How it was run: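 Compounds were tested at 15 concentrations in three independent runs. Dye-loaded CHRM1-CHO cells were exposed 5 min at room temperature before stimulation by acetylcholine added at 50nM. Intracellular calcium was read kinetically on FDSS for 3 min.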

[17] = biological target: Beta-2 adrenergic receptor (Homo sapiens) (UniProt P07550); test: Adrenergic beta2 receptor (ADRB2) small molecule agonists, cell-based qHTS assay (AID 1963593);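 also: CHO cells stably overexpressing human ADRB2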
How it was run: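 CHO cells stably over-expressing ADRB2 were plated overnight at 37C, then dosed with compounds plus a stimulation mix containing 100uM IBMX and 25uM Ro-20-1724 for 0.5hr at room temperature. cAMP was measured by HTRF competition, 1hr.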

[18] = G protein-coupled receptor (GPCR) small molecule agonists, calcium flux assay: HEK293 wild type cell line counter screen (AID 1920065)
How it was run: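 Non-specific calcium responders were flagged by adding DMSO-dissolved compounds to dye-loaded cells and reading 480/540 nm fluorescence each second for 3 min; ATP served as positive control.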

[19] = p53 small molecule agonists, cell-based qHTS assay with human liver microsomes: qHTS cell viability counter screen (AID 1963579); also: nearly all actives have a fitted effect of over 45% in size
How it was run: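 In this multiplexed counter screen, the reporter plates were subsequently treated with CellTiter-Glo so that cell viability, reflected by luminescence, could be recorded for p53RE-bla cells dosed 16 h with compounds under microsomal activation (HLM and NADPH).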

Measured: Potency

Chain of 5-hydroxytryptamine receptor 2A (Homo sapiens) (P28223 whole entry, looked up): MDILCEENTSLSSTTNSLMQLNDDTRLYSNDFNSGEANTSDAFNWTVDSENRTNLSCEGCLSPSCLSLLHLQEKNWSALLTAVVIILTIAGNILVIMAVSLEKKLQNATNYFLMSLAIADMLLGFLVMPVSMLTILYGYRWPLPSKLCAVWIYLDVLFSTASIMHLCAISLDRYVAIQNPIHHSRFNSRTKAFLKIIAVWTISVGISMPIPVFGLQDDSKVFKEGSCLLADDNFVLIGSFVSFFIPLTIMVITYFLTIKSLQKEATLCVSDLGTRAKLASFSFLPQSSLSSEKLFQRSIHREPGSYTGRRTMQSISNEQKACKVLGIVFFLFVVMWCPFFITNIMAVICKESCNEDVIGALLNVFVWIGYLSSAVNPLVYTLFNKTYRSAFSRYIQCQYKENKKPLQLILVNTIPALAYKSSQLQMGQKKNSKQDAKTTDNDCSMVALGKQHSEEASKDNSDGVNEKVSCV
Chain of KiSS-1 receptor (Homo sapiens) (Q969F8 whole entry, looked up): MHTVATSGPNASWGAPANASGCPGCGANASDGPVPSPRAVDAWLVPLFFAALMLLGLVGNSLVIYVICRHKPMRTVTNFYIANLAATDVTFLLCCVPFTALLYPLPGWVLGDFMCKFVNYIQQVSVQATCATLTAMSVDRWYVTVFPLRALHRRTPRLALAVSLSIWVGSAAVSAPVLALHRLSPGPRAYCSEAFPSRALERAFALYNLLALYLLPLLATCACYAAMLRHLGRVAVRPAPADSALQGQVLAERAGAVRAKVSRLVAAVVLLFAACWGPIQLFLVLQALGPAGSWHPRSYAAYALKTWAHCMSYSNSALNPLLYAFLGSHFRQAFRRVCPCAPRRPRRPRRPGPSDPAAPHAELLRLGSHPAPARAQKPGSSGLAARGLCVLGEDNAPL
Chain of D(2) dopamine receptor (Homo sapiens) (P14416 whole entry, looked up): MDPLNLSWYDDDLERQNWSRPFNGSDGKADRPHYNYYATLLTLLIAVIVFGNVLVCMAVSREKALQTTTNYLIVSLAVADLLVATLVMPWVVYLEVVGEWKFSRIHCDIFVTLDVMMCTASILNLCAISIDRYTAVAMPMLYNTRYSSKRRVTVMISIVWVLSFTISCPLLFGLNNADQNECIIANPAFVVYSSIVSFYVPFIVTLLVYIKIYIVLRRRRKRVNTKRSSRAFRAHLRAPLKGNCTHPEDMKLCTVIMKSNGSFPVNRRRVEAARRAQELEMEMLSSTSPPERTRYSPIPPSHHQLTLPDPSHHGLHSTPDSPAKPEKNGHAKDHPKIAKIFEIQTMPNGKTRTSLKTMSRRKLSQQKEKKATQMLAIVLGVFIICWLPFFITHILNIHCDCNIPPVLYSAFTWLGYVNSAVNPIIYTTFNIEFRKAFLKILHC
Chain of Gonadotropin-releasing hormone receptor (Homo sapiens) (P30968 whole entry, looked up): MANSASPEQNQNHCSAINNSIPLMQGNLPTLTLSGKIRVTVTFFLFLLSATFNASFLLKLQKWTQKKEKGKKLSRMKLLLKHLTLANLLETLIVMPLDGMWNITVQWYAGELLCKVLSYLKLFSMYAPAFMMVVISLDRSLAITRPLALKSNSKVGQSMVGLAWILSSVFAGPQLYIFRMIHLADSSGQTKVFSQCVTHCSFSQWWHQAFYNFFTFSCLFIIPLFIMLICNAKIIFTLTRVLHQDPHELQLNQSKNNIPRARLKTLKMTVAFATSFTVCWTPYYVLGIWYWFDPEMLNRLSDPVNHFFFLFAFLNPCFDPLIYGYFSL
Chain of Muscarinic acetylcholine receptor M1 (Homo sapiens) (P11229 whole entry, looked up): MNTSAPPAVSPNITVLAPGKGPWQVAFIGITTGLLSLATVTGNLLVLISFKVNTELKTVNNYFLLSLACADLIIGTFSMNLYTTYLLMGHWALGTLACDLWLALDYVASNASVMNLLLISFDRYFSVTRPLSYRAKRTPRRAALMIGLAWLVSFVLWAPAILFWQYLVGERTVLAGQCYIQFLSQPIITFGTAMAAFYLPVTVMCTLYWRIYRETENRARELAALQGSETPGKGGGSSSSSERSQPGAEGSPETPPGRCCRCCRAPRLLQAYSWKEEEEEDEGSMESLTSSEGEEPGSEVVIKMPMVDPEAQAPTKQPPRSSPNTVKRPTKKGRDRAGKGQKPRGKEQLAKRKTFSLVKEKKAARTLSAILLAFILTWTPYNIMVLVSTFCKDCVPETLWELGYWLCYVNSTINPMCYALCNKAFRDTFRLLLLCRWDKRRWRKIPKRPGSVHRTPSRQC
Chain of Beta-2 adrenergic receptor (Homo sapiens) (P07550 whole entry, looked up): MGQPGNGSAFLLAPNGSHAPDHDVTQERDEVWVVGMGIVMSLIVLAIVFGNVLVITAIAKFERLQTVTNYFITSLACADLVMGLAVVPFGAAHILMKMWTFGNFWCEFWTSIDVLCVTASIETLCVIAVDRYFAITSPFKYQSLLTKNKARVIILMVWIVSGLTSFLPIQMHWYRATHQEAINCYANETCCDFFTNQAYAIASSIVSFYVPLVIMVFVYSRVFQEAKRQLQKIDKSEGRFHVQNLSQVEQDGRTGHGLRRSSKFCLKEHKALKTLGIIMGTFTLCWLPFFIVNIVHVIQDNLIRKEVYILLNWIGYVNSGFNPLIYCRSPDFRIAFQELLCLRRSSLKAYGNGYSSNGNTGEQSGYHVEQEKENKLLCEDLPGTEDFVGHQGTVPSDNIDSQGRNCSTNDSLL

Sc1nc2ccccc2s1
not listed: [16] | [17] | [18] | [19]
inactive: all other assays above

COC(=O)CCCCCCCC(=O)OC
not listed: [18] | [19]
inactive: all other assays above

COC(=O)C1=C(C)NC(C)=C(C(=O)OC)C1c1ccccc1[N+](=O)[O-]
68.7 µM (active) and inactive: [15]
inactive: [1] | [2] | [18] | [6] | [7] | [11] | [13] | [14]

CC(C)(C)NC(=O)[C@@H]1C[C@@H]2CCCC[C@@H]2CN1C[C@@H](O)[C@H](Cc1ccccc1)NC(=O)[C@H](CC(N)=O)NC(=O)c1ccc2ccccc2n1
inactive: [1] | [2] | [18] | [13] | [14] | [15]

CC1CCCC1
inactive: [1] | [2] | [18] | [8] | [9] | [16] | [10] | [12] | [13] | [14]

CN(C)c1ccc(O)c2c1C[C@H]1C[C@H]3[C@H](N(C)C)C(=O)C(C(N)=O)=C(O)[C@@]3(O)C(=O)C1=C2O
not listed: [3] | [4] | [7] | [13] | [17] | [18]
inactive: all other assays above

Cc1ccccc1
not listed: [3] | [4] | [5] | [6] | [7] | [17] | [19]
inactive: all other assays above

OCC(O)CO
not listed: [3] | [4] | [5] | [6] | [7] | [19]
inactive: all other assays above

COc1ccc2cc([C@H](C)C(=O)O)ccc2c1
inactive: [1] | [2] | [18] | [6] | [7] | [12] | [13] | [15]

CCCC(=O)Nc1ccc(OCC(O)CNC(C)C)c(C(C)=O)c1 (stereo not given)
active: [14] 18.8 µM
inactive: [1] | [2] | [18] | [6] | [11] | [12] | [15]

CC(C)c1c(C(=O)Nc2ccccc2)c(-c2ccccc2)c(-c2ccc(F)cc2)n1CC[C@@H](O)C[C@@H](O)CC(=O)O
inactive: [1] | [2] | [18] | [6] | [13] | [14] | [15]

CSc1ccc(O)cc1C
not listed: [12] | [15] | [17] | [18]
inactive: all other assays above

CN(C)C(=O)C(CCN1CCC(O)(c2ccc(Cl)cc2)CC1)(c1ccccc1)c1ccccc1
inactive: [1] | [2] | [18] | [6] | [7] | [12] | [14] | [15]
active: [13] 11.9 µM

CCCCc1oc2ccccc2c1C(=O)c1cc(I)c(OCCN(CC)CC)c(I)c1
inactive: [1] | [2] | [18] | [6] | [7] | [14] | [15]

O=C(O)c1cn(C2CC2)c2cc(N3CCNCC3)c(F)cc2c1=O
inactive: [1] | [2] | [18] | [6] | [11] | [12] | [14] | [15]

Cc1cc(NS(=O)(=O)c2ccc(N)cc2)no1
inactive: [1] | [2] | [18] | [12] | [13] | [14] | [15]

CCCC(C)C(=O)O (stereo not given)
not listed: [3] | [9] | [11] | [17] | [18]
inactive: all other assays above

Clc1ccccc1CN1CCc2sccc2C1
inactive: [1] | [2] | [18] | [11] | [13] | [17] | [14] | [15]

CNCCCN1c2ccccc2CCc2ccccc21
inactive: [1] | [2] | [18] | [7] | [11] | [12]

CN1[C@@H]2CC[C@H]1CC(OC(=O)C(CO)c1ccccc1)C2 (stereo not given in full)
inactive: [1] | [2] | [18] | [11] | [12] | [13] | [14] | [15]

O=C(CCCN1CCC(O)(c2ccc(Cl)cc2)CC1)c1ccc(F)cc1
inactive: [1] | [2] | [18] | [6] | [7] | [11] | [12] | [13] | [17]

COc1ccc(-c2nc3ccc(C4=NNC(=O)CC4C)cc3[nH]2)cc1 (stereo not given)
inactive: [1] | [2] | [18] | [9] | [16] | [10] | [13] | [17] | [15]
active: [8] 0.23 µM

CN1CCN(C2=Nc3cc(Cl)ccc3Nc3ccccc32)CC1
inactive: [1] | [2] | [18] | [6] | [12] | [13]

CC(C)(C)c1ccc(C(O)CCCN2CCC(C(O)(c3ccccc3)c3ccccc3)CC2)cc1 (stereo not given)
inactive: [1] | [2] | [18] | [12] | [13] | [17] | [15]

CN1CCN(CCCN2c3ccccc3Sc3ccc(S(=O)(=O)N(C)C)cc32)CC1
active: [16] 5.16 µM | [15] 47.3 nM
not listed: [8] | [11] | [12] | [13] | [17] | [18] | [19]
inactive: all other assays above

CN1[C@@H]2CC[C@@H]1CC(OC(=O)C(CO)c1ccccc1)C2 (stereo not given in full)
inactive: [1] | [2] | [18] | [12] | [13] | [14] | [15]

CC(C)(C(=O)O)c1ccc(C(O)CCCN2CCC(C(O)(c3ccccc3)c3ccccc3)CC2)cc1 (stereo not given)
inactive: [1] | [2] | [18] | [6] | [7] | [11] | [12] | [13] | [14] | [15]

CN(C)CCCN1c2ccccc2CCc2ccccc21
active: [13] 29.8 µM
inactive: [1] | [2] | [18] | [9] | [10] | [11] | [12] | [14] | [15]

CC(C)n1c(/C=C/[C@@H](O)C[C@@H](O)CC(=O)O)c(-c2ccc(F)cc2)c2ccccc21
inactive: [1] | [2] | [18] | [6] | [11] | [13] | [14] | [15]

COc1c2occc2cc2ccc(=O)oc12
not listed: [3] | [4] | [5] | [8] | [9] | [10] | [16] | [19]
inactive: all other assays above
